In PubChem BioAssay:
Activity calls are given as the source filed them. Unless noted, the rule behind the calls is not given here.

Experiments:
[1] = tested on: XIP peptide (Xip251-270) binding; assay: small-molecule binders of XIP peptide, primary screen, biochemical, small-molecule microarray, fluorescence 635/667 nm, 0.1 µg/mL protein (AID 1182); details: fluorescent protein binding, 635 nm, higher = more signal, called active from +8 up or from −8 down
XIP peptide (Xip251-270) = assay: small-molecule binders of XIP peptide, primary screen, biochemical, small-molecule microarray, fluorescence 635/667 nm, 0.5 µg/mL protein (AID 1183); details: small-molecule microarray binding, fluorescence 635 nm; higher = more signal
[2] = Plasmodium falciparum growth inhibition, primary screen, strain 3D7, DAPI fluorescence, 100 nL (AID 1184);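 note: parasites grown inside human red blood cells in medium with human serum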; details: P. falciparum 3D7 growth, 3 d, higher = more signal
[3] = target: Homeobox protein Hox-A13 (Mus musculus) (UniProt Q62424); assay: inhibitors of HoxA13-DNA binding, primary screen, biochemical, fluorescence polarization, labeled oligonucleotide (AID 1185); details: 15 min, higher = more signal, called active from +8 up or from −8 down
Sequence of Homeobox protein Hox-A13 (Mus musculus) (Q62424 whole entry, looked up): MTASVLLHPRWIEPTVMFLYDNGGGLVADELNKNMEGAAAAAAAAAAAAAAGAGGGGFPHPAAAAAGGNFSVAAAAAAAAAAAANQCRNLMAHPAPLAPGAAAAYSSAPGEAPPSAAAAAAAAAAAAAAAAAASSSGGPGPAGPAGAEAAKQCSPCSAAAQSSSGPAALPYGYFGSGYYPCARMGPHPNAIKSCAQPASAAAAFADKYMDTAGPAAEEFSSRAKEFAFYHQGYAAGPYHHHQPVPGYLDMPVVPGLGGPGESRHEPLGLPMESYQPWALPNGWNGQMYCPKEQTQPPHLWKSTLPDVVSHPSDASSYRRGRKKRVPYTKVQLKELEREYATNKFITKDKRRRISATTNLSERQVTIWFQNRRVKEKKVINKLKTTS

[4] = inhibitors of hydroxyurea-induced Chk1 phosphorylation, primary screen, imaging, HeLa, phospho-Chk1 antibody, percent positive cells (AID 1186); details: hydroxyurea-induced phospho-Chk1 immunofluorescence imaging, higher = more signal
[5] = inhibitors of hydroxyurea-induced Chk1 phosphorylation, primary screen, imaging, HeLa, phospho-Chk1 nuclear intensity (AID 1187); details: hydroxyurea-induced phospho-Chk1 immunofluorescence imaging, higher = more signal

In the case of `C=CCC(OC(C)=O)[C@@H]1[C@@H](N(Cc2cc3ccccc3o2)C(=O)Cc2ccc(OC)cc2)c2cc(OCCCO)ccc2N1C(=O)c1ccc(-c2ccccc2)cc1` (stereo partly specified), the composite z-score [1] is reported as -0.341 (inactive), the composite z-score (XIP peptide (Xip251-270)) is reported as -0.236 and the z-score [2] is reported as -2.84. For the same molecule, the z-score [3] was -1.11 (inactive), the z-score [4] was 0.298 (inactive) and the z-score [5] was 0.549 (inactive).
In the case of `N#Cc1ccc(NN2C(C(O)c3ccccc3)C=CC3C(=O)N(c4ccccc4)C(=O)C32)cc1` (stereo unspecified), the composite z-score [1] is reported as 0.283 (inactive), the composite z-score (XIP peptide (Xip251-270)) is reported as 0.026 and the z-score [2] is reported as 0.635. The z-score [3] was -2.61 (inactive), the z-score [4] was 0.422 (inactive) and the z-score [5] was 0.691 (inactive).
For `O=C1c2ccccc2[C@](Cc2ccccc2I)(C(=O)NCC(F)(F)F)[C@H](c2ccc(CO)cc2)N1Cc1ccccc1`, the composite z-score [1] was 0.164 (inactive), the composite z-score (XIP peptide (Xip251-270)) was 0.647 and the z-score [2] was -0.945. The z-score [3] was -4.04 (inactive), the z-score [4] was -0.25 (inactive) and the z-score [5] was -0.634 (inactive).
For `CN(C)C(=O)[C@@]1(CCS(=O)(=O)c2ccccc2)N=C(c2ccc(OCCCO)cc2)O[C@H]1c1ccccc1CN=[N+]=[N-]`, the composite z-score [1] was 1.41 (inactive), the composite z-score (XIP peptide (Xip251-270)) was 0.653 and the z-score [2] was -2.48. The z-score [3] was -5.32 (inactive), the z-score [4] was -0.359 (inactive) and the z-score [5] was -0.243 (inactive).
For `C=CCOC(=O)[C@@H]1[C@H]2C(=O)O[C@H](c3ccccc3)[C@H](c3ccccc3)N2[C@H](c2ccc(OCCOC(=O)[C@@H]3C[C@@H]4C(=O)N[C@@H](CCCCNC(C)=O)C(=O)N4[C@@H]3c3ccc(O)cc3)cc2)[C@@]12C(=O)Nc1ccc(I)cc12`, the composite z-score [1] was 0.0787 (inactive), the composite z-score (XIP peptide (Xip251-270)) was 0.794 and the z-score [2] was -1.61. The z-score [3] was -0.385 (inactive), the z-score [4] was 0.552 (inactive) and the z-score [5] was 0.882 (inactive).
For `COC(=O)C(CC#Cc1ccc2c(c1)[C@]1(C(=O)N2)[C@H](C(=O)N2CCc3cc(OC)c(OC)cc3C2)[C@H]2C(=O)O[C@H](c3ccccc3)[C@H](c3ccccc3)N2[C@@H]1c1ccc(O)cc1)C(=O)OC`, the composite z-score [1] was 0.534 (inactive), the composite z-score (XIP peptide (Xip251-270)) was 0.789 and the z-score [2] was -2.45. For the same molecule, the z-score [3] was -0.323 (inactive), the z-score [4] was 0.297 (inactive) and the z-score [5] was 0.826 (inactive).
With `C=C(C)[C@@H]1CC=C(C(O)C2C=CC3C(=O)N(C4CCCCC4)C(=O)C3N2Nc2ccc(OC)cc2)CC1` (stereo partly specified) the composite z-score [1] was 0.376 (inactive), the composite z-score (XIP peptide (Xip251-270)) was 0.505 and the z-score [2] was -0.409. For the same molecule, the z-score [3] was -3.47 (inactive), the z-score [4] was -0.385 (inactive) and the z-score [5] was -0.393 (inactive).
In the case of `Cc1ccc(S[C@]2(C(=O)NCC(C)C)CC(=O)N(C3CCCCC3)[C@@H]2c2ccc(CO)cc2I)cc1`, the composite z-score [1] is reported as 1.4 (inactive), the composite z-score (XIP peptide (Xip251-270)) is reported as 0.254 and the z-score [2] is reported as -1.82. The z-score [3] was -3.86 (inactive), the z-score [4] was 0.263 (inactive) and the z-score [5] was 0.746 (inactive).
With `O=C1C2C=CC(C(O)c3ccc(Br)cc3)N(Nc3ccccc3)C2C(=O)N1c1ccccc1` (stereo unspecified) the composite z-score [1] was 0.65 (inactive), the composite z-score (XIP peptide (Xip251-270)) was 0.324 and the z-score [2] was -0.18. The z-score [3] was -3.62 (inactive), the z-score [4] was 0.348 (inactive) and the z-score [5] was 0.453 (inactive).
In the case of `C=C(/C(=C/C[C@@H](OC(=O)c1ccncc1)c1ccccc1OCCO)c1cnc2ccccc2c1)C(C)C`, the composite z-score [1] is reported as 0.509 (inactive), the composite z-score (XIP peptide (Xip251-270)) is reported as 0.723 and the z-score [2] is reported as -2.55. The z-score [3] was -4.63 (inactive), the z-score [4] was 0.864 (inactive) and the z-score [5] was 0.737 (inactive).
With `CCCCCCC#C[Si](O[C@H](c1ccccc1)c1cn(Cc2cccc(Cl)c2)nn1)(C(C)C)C(C)C` the composite z-score [1] was -0.301 (inactive), the composite z-score (XIP peptide (Xip251-270)) was 0.0372 and the z-score [2] was -0.464. For the same molecule, the z-score [3] was 1.16 (inactive), the z-score [4] was -0.195 (inactive) and the z-score [5] was -0.272 (inactive).
For `CCOc1cc(C(O)C2C=CC3C(=O)NC(=O)C3N2Nc2ccccn2)ccc1O` (stereo unspecified), the composite z-score [1] was 0.113 (inactive), the composite z-score (XIP peptide (Xip251-270)) was 0.0151 and the z-score [2] was -0.296. For the same molecule, the z-score [3] was -0.998 (inactive), the z-score [4] was 0.861 (inactive) and the z-score [5] was 0.746 (inactive).
For `COc1ccc(C#Cc2ccc3c(c2)[C@]2(C(=O)N3)[C@H](c3ccc(OCCO)cc3)N3[C@H](c4ccccc4)[C@H](c4ccccc4)OC(=O)[C@H]3[C@@H]2C(=O)N2CCN(c3ncccn3)CC2)cc1`, the composite z-score [1] was -0.138 (inactive), the composite z-score (XIP peptide (Xip251-270)) was 0.0154 and the z-score [2] was -1.31. The z-score [3] was 1.1 (inactive), the z-score [4] was -0.246 (inactive) and the z-score [5] was -0.0676 (inactive).
In the case of `CC(C)NC(=O)[C@@]1(Cc2ccccc2I)c2ccccc2C(=O)N(Cc2ccccc2C(F)(F)F)[C@H]1c1ccc(CO)cc1`, the composite z-score [1] is reported as 0.52 (inactive), the composite z-score (XIP peptide (Xip251-270)) is reported as 0.815 and the z-score [2] is reported as -1.09. For the same molecule, the z-score [3] was -3.19 (inactive), the z-score [4] was -0.195 (inactive) and the z-score [5] was 0.0078 (inactive).
In the case of `Cc1ccc(-c2cccc(=O)o2)cc1`, the composite z-score [1] is reported as -0.0449 (inactive), the composite z-score (XIP peptide (Xip251-270)) is reported as -0.776 and the z-score [2] is reported as 0.842. The z-score [3] was -1.28 (inactive), the z-score [4] was 0.45 (inactive) and the z-score [5] was -0.203 (inactive).
For `C[C@]12C(=O)N(CCCCCO)[C@@H]3C(=O)N(c4ccc(Cl)cc4)CC=CC31O[C@@H]1/C=C\CCCOC(=O)C12` (stereo partly specified), the composite z-score [1] was 0.951 (inactive), the composite z-score (XIP peptide (Xip251-270)) was 0.0211 and the z-score [2] was 1.77. The z-score [3] was -4.29 (inactive), the z-score [4] was 0.0276 (inactive) and the z-score [5] was 0.596 (inactive).
For `C=CCC(OC(C)=O)[C@@H]1[C@@H](N(Cc2cccc3ccccc23)C(=O)c2ccc(C)cc2)c2cc(OCCCO)ccc2N1C(=O)c1ccc2ccccc2c1` (stereo partly specified), the composite z-score [1] was 0.591 (inactive), the composite z-score (XIP peptide (Xip251-270)) was 0.52 and the z-score [2] was -2.2. For the same molecule, the z-score [3] was -0.0802 (inactive), the z-score [4] was -0.995 (inactive) and the z-score [5] was -0.761 (inactive).
In the case of `CCC[C@@H]1C[C@@]1(CCC)[C@@H](NC(=O)c1ccco1)c1ccc(Cl)cc1`, the composite z-score [1] is reported as 0.0025 (inactive), the composite z-score (XIP peptide (Xip251-270)) is reported as -0.835 and the z-score [2] is reported as -1.21. For the same molecule, the z-score [3] was -0.61 (inactive), the z-score [4] was 0.348 (inactive) and the z-score [5] was 0.241 (inactive).
With `CCOC(=O)C[C@H]1[C@H](OC(=O)Cc2ccc3c(c2)OCO3)[C@@H](NC(=O)c2ccccc2)c2cc(OCCCO)ccc2N1C(=O)c1ccccc1` the composite z-score [1] was -0.0294 (inactive), the composite z-score (XIP peptide (Xip251-270)) was 0.643 and the z-score [2] was -0.385. For the same molecule, the z-score [3] was -3.12 (inactive), the z-score [4] was -0.454 (inactive) and the z-score [5] was -0.342 (inactive).
For `CC(C)CCC[C@@H](C)[C@H]1CC[C@@]2(C)C3=C(CC[C@]12C)[C@@]1(C)CC[C@H](OC(=O)c2ccc(N)cc2)C(C)(C)C1CC3` (stereo partly specified), the composite z-score [1] was 0.141 (inactive), the composite z-score (XIP peptide (Xip251-270)) was 0.132 and the z-score [2] was 0.0753. The z-score [3] was -1.09 (inactive), the z-score [4] was -0.516 (inactive) and the z-score [5] was -0.736 (inactive).
With `CN1C(=O)C2C=CC(C(O)c3ccc(F)cc3)N(N3CCCCC3)C2C1=O` (stereo unspecified) the composite z-score [1] was 0.612 (inactive), the composite z-score (XIP peptide (Xip251-270)) was -0.635 and the z-score [2] was -0.0184. The z-score [3] was -7.46 (inactive), the z-score [4] was 0.64 (inactive) and the z-score [5] was -0.206 (inactive).
For `CCCCCCCCCCC(O)C1C=CC2C(=O)NC(=O)C2N1Nc1ccccn1` (stereo unspecified), the composite z-score [1] was -0.0785 (inactive), the composite z-score (XIP peptide (Xip251-270)) was -0.0706 and the z-score [2] was 1.05. The z-score [3] was -2.89 (inactive), the z-score [4] was 0.764 (inactive) and the z-score [5] was 0.554 (inactive).
With `CN(C)CCCC[C@@H]1NC(=O)[C@H]2C[C@@H](C(=O)NCCCCCCNC(=O)CS)[C@@H](c3ccc(O)cc3)N2C1=O` the composite z-score [1] was 1.44 (inactive), the composite z-score (XIP peptide (Xip251-270)) was 0.868 and the z-score [2] was 0.323. The z-score [3] was -2.87 (inactive), the z-score [4] was -0.346 (inactive) and the z-score [5] was 0.128 (inactive).
For `CCC[C@@H]1C[C@@]1(CCC)[C@@H](NC(=O)c1cccs1)c1ccc(Cl)cc1`, the composite z-score [1] was -0.0569 (inactive), the composite z-score (XIP peptide (Xip251-270)) was 0.0455 and the z-score [2] was -0.76. For the same molecule, the z-score [3] was -1.93 (inactive), the z-score [4] was -0.248 (inactive) and the z-score [5] was -0.143 (inactive).
With `COCCOC(=O)N1C(=O)[C@@]2(c3cc(C#Cc4ccc(OC)cc4)ccc31)[C@H](c1ccc(OCCO)cc1)N1[C@H](c3ccccc3)[C@H](c3ccccc3)OC(=O)[C@H]1[C@@H]2C(N)=O` the composite z-score [1] was 1.12 (inactive), the composite z-score (XIP peptide (Xip251-270)) was 0.758 and the z-score [2] was -1.97. For the same molecule, the z-score [3] was -0.245 (inactive), the z-score [4] was 0.105 (inactive) and the z-score [5] was 0.247 (inactive).
For `O=C(N1CCOCC1)[C@@]1(CCS(=O)(=O)c2ccccc2)COC(c2ccc(OCCCO)cc2)=N1`, the composite z-score [1] was 0.429 (inactive), the composite z-score (XIP peptide (Xip251-270)) was 0.599 and the z-score [2] was -1.34. The z-score [3] was -5.88 (inactive), the z-score [4] was 0.145 (inactive) and the z-score [5] was 0.273 (inactive).
